The text below walks through data of PubChem BioAssay (NCATS).

Inconclusive results are not listed. Calls of active or inactive are those of the source. The call rests on the fitted dose curve; in most records, active means well fitted inhibition curve with a large enough effect; inconclusive means small, poorly fitted or top-dose-only effect; inactive means flat fitted curve, though single readings scatter.
On the % scale 0 is the no-effect control and ±100 the full control effect; potency means the concentration at half of the fitted maximal effect.

A short description of the test: qHTS to identify inhibitors of the type 1 interferon - major histocompatibility complex class I in skeletal muscle: primary screen against the NCATS Pharmaceutical Collection (AID 1347407). The conditions noted are these: human skeletal muscle cells, IFN-b-induced MHC-I HiBiT luminescence, 24 h; series mostly up to 45.9 µM; activity change, negative = inhibition: at the top concentration. From the text: Assay Submitter (PI): Travis B. Kinder Ph.D. & James Inglese Ph.D.
Assay Development and Screening Technology Laboratory (ADST)
National Center for Advancing Translational Sciences (NCATS), Rockville, MD
National Institute of Health (NIH), Bethesda, Maryland
Idiopathic inflammatory myopathies, collectively referred to as myositis, are a group of rare autoimmune diseases characterized by skeletal muscle inflammation, weakness, and usually accompanied by systemic pathologies of the skin, lungs, or vasculature. Current immunosuppressive therapies and glucocorticoids are often not curative and are accompanied by harsh side effects, especially in children with juvenile myositis. We initiated a drug repurposing and development program to identify more targeted, less toxic therapeutics to treat myositis. Although its cause is not known, muscle from a subset of patients have an abundance of the inflammatory type 1 interferon (IFN) and a down-stream product major histocompatibility complex class I (MHC class I), which are both thought to contribute to damage and weakness. We conducted quantitative high throughput screening on 6,576 compounds (4,679 unique) through a series of cell-based assays to identify those that inhibit the IFN-stimulated expression of MHC class I in muscle precursor cells (myoblasts). The compound identification and evaluation strategy utilized a primary screen with reporter-tagged MHC class I in genome-engineered myoblasts, ATP content counter screen for viability, HLA-ABC immunofluorescence secondary screen, and HLA-B RT-qPCR tertiary screen.
The primary screen utilized CRISPR/Cas9 genome-engineering of immortalized human myoblasts, C25cl48, where a pro-luminescent reporter HiBit was fused to the C-terminus of endogenous MHC class I allele HLA-B*08:01 (HLA-B HiBit myoblasts). HiBit is an 11 amino acid fragment of NanoLuc luminescent reporter (Promega Corporation), and when complexed to the larger LgBit fragment, the reconstituted enzyme produces light in the presence of furimazine substrate (Schwinn et al., 2018). Briefly, HLA-B HiBit myoblasts were plated into 1536-well plates, treated with 4.0 ng/ml human IFN-beta and 2,816 compounds from the NCATS Pharmaceutical Collection (NPC) that contains all drugs approved in the US, EU, and Japan (Huang et al., 2011) in an 8-point, 1:5 titration with a high final concentration of 46 uM. After 24 hrs of treatment, cells were assayed by Nano-Glo HiBiT Lytic Detection System (Promega) and luminescence measured by a ViewLux 1430 Ultra HTS (Perkin Elmer).
Huang R, Southall N, Wang Y, Yasgar A, Shinn P, Jadhav A, Nguyen D-T, Austin CP. 2011. The NCGC pharmaceutical collection: a comprehensive resource of clinically approved drugs enabling repurposing and chemical genomics. Sci Transl Med 3:80ps16. doi:10.1126/scitranslmed.3001862
Schwinn MK, Machleidt T, Zimmerman K, Eggers CT, Dixon AS, Hurst R, Hall MP, Encell LP, Binkowski BF, Wood K V. 2018. CRISPR-Mediated Tagging of Endogenous Proteins with a Luminescent Peptide. ACS Chem Biol 13:467-474. doi:10.1021/acschembio.7b00549
PROTOCOL TABLE (as described by Inglese et al., 2007)
SEQUENCE No. (e.g., 1, 2, 3, etc.); […] (e.g., Cells, Incubation, Reagent, etc.); VALUE; DESCRIPTION
1a; Cells; 5 uL; Use a Multidrop Combi (Thermo Scientific) to seed 350 cells/well into nine Greiner 1536 well white/solid bottom, high base, TC plates in 5 ul/well of iHSKM growth medium (GM) without dexamethasone into columns 1+2. Add metal lids with gas-exchange holes
1b; Cells; 5 uL; Use a Multidrop Combi (Thermo Scientific) to seed 350 cells/well into nine Greiner 1536 well white/solid bottom, high base, TC plates in 5 ul/well of iHSKM GM without dexamethasone + 4 ng/ml IFN-b into columns 3 - 48. Add metal lids with gas-exchange holes
2; Incubate; 1 hr; Incubate at 37 C, 5% CO2, 95% RH
[…]
Background: In qHTS, concentration-response curves come from the screen itself.
With `Cc1ccc(C(=O)C(C)CN2CCCCC2)cc1` (stereo not given), the “activity change, negative = inhibition” value was 0.448% (inactive).

Take `CC(C)=CCC1C(=O)N(c2ccccc2)N(c2ccccc2)C1=O`: the Potency was 18.7 µM (active). Consider `CN(C)CCOc1ccccc1Cc1ccccc1`, for which the “activity change, negative = inhibition” value is -0.569% (inactive). Still for that read-out and setting: to `NC(=O)C(=O)N/N=C/c1ccc([N+](=O)[O-])o1` belongs 3.32% (inactive); to `NCCCC[C@H](N[C@@H](CCc1ccccc1)C(=O)O)C(=O)N1CCC[C@H]1C(=O)O`, 1.21% (inactive); to `Cc1ccc(Nc2c(F)cccc2Cl)c(CC(=O)O)c1`, -2.2% (inactive). Consider `O=C1c2ccccc2C(=O)C1c1ccccc1`, for which the “activity change, negative = inhibition” value is 17.5% (inactive).

For the compound `CCCN1CCCC[C@H]1C(=O)Nc1c(C)cccc1C`, the “activity change, negative = inhibition” value is 6.68% (inactive). Same read-out and setting: to `COc1cc(OC)cc(OC)c1` belongs -0.966% (inactive). Same read-out and setting: to `C[C@H](CCC(=O)O)[C@H]1CC[C@H]2[C@@H]3C(=O)C[C@@H]4CC(=O)CC[C@]4(C)[C@H]3CC(=O)[C@]12C` belongs -1.9% (inactive); to `Oc1cc(O)c2c(c1)O[C@H](c1ccc(O)c(O)c1)[C@H](O)C2`, -9.11% (inactive). Same read-out and setting: for `O=C(O)CNC(=O)c1ccccc1` the value was 3.48% (inactive); for `Cc1c(C(N)=O)cc([N+](=O)[O-])cc1[N+](=O)[O-]`, 3.51% (inactive); for `Cc1c(C)n(Cc2ccccc2)c2ccc(C(=O)OCCN(C)C)cc12`, -20.5% (inactive). As for `CC[N+](CC)(CCNC(=O)C(=O)NCC[N+](CC)(CC)Cc1ccccc1Cl)Cc1ccccc1Cl`, the “activity change, negative = inhibition” value was -14.2% (inactive). Same read-out and setting: to `CN1C(CCl)Nc2cc(Cl)c(S(N)(=O)=O)cc2S1(=O)=O` (stereo not given) belongs 3.58% (inactive). `CC/C(=C(/CC)c1ccc(O)cc1)c1ccc(O)cc1`: the “activity change, negative = inhibition” value was -4.61% (inactive). Still for that read-out and setting: for `CCOC(=O)c1cccc(N)c1` the value was 0.618% (inactive); for `CN(C)C(=S)SC(=S)N(C)C`, 0.873% (inactive). Take `CCCC(=O)Nc1ccc(OCC(O)CNC(C)C)c(C(C)=O)c1` (stereo not given): the “activity change, negative = inhibition” value is 8.08% (inactive). Turning to `CC(=O)OCC(=O)[C@@]1(O)CC[C@H]2[C@@H]3CCC4=CC(=O)C=C[C@]4(C)[C@H]3[C@@H](O)C[C@@]21C`, the “activity change, negative = inhibition” value is -11.3% (inactive).

For `CC1(C)O[C@@H]2C[C@H]3[C@@H]4C[C@H](F)C5=CC(=O)CC[C@]5(C)[C@H]4[C@@H](O)C[C@]3(C)[C@]2(C(=O)CO)O1`, the “activity change, negative = inhibition” value was -10% (inactive). Still for that read-out and setting: to `CNCC[C@@H](Oc1ccccc1C)c1ccccc1` belongs -4.91% (inactive). For `COCc1c(C(C)C)nc(C(C)C)c(/C=C/[C@@H](O)C[C@@H](O)CC(=O)O)c1-c1ccc(F)cc1`, the “activity change, negative = inhibition” value was -29.2% (inactive). Still for that read-out and setting: to `NCCc1ccn[nH]1` belongs 16.8% (inactive). The same measure, in the same setting: for `CCCCOc1ccc(OCCCN2CCOCC2)cc1` the value was -17.3% (inactive); for `CCCCC1=NC2(CCCC2)C(=O)N1Cc1ccc(-c2ccccc2-c2nn[nH]n2)cc1`, -2% (inactive).

In the case of `CN=C(NC#N)NCCSCc1csc(N=C(N)N)n1`, the “activity change, negative = inhibition” value was -19.5% (inactive).

Regarding `CCN(CC)C(=O)N1CCN(C)CC1`, the “activity change, negative = inhibition” value is 3.47% (inactive). Same read-out and setting: for `Clc1ccc2c(c1)CCc1cccnc1C2=C1CCNCC1` the value was -25.4% (inactive). Regarding `COc1cccc2c1C(=O)c1c(O)c3c(c(O)c1C2=O)C[C@@](O)(C(=O)CO)C[C@@H]3O[C@H]1C[C@H](N)[C@H](O)[C@H](C)O1`, the Potency is 23.6 µM (active).

In the case of `C[C@@H]1C[C@H]2[C@@H]3CCC4=CC(=O)C=C[C@]4(C)[C@@]3(F)[C@@H](O)C[C@]2(C)[C@H]1C(=O)CO`, the “activity change, negative = inhibition” value is -28.4% (inactive). The same measure, in the same setting: to `CCN(CC)CCOC(=O)C(c1ccccc1)C1CCCCC1` (stereo not given) belongs -15% (inactive); to `CCN(CC)CCNC(=O)COc1ccc(Cl)cc1`, 6.82% (inactive). Same read-out and setting: for `CCCCOc1ccc(C(=O)CCN2CCCCC2)cc1` the value was -17.3% (inactive); for `COC(=O)C1=C(C)NC(C)=C(C(=O)O[C@@H]2CCCN(Cc3ccccc3)C2)[C@@H]1c1cccc([N+](=O)[O-])c1`, -25.1% (inactive); for `CCCCCCc1ccc(O)cc1O`, -3.16% (inactive).

With `CC(C)(C(=O)c1cccnc1)c1cccnc1`, the “activity change, negative = inhibition” value is 6.41% (inactive). For `Cc1cc(N)c2cc(NC(=O)Nc3ccc4nc(C)cc(N)c4c3)ccc2n1`, the “activity change, negative = inhibition” value is -28.5% (inactive).

With `COC(=O)CCc1ccc(OCC(O)CNC(C)C)cc1` (stereo not given), the “activity change, negative = inhibition” value was -5.97% (inactive).
